# Results: PubChem BioAssay (NCATS)
# Inconclusive results are not listed. Activity calls are given as the source filed them. Calls follow the shape of the dose curve; as a rule, active = well fitted curve in the direction sought with a large enough effect; inconclusive = small, poorly fitted or top-dose-only effect, or another doubt; inactive = no such curve, though single readings can be large or run the other way.
# Biological target: Glucagon-like peptide 1 receptor (Homo sapiens) (UniProt P43220)
# Sequence (P43220 whole entry, looked up): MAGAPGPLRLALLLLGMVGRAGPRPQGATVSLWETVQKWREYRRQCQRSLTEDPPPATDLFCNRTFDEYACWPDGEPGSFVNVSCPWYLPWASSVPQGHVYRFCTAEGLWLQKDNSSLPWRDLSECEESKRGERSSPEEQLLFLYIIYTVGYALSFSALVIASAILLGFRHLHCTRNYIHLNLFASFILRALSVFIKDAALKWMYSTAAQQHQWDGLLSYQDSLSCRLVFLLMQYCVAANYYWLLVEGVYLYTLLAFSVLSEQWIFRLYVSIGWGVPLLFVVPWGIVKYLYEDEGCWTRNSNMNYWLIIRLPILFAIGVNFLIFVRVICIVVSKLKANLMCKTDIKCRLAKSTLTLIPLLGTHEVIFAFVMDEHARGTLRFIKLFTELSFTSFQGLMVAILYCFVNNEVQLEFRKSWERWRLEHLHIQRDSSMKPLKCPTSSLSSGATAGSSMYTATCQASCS
# Assay: qHTS of GLP-1 Receptor Agonists: LOPAC Validation (AID 624148);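 also: 0% is about no effect; higher luminescence signal means agonism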
# Settings: GLP-1R agonist cell assay; series mostly up to 46.1 µM; activation: at the top concentration
# Procedure, shortened: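 HEK293 cells stably co-expressing GLP-1R and a cAMP-responsive luciferase reporter, plated 12 hours before compound, then incubated 4-6 hr at 37 deg C. Luminescence read 12 min after detection reagent.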
row,SMILES,activation
1,Cc1ccc(S(=O)(=O)/C=C/C#N)cc1,0.209% (inactive)
2,OC[C@H]1O[C@@H](n2cnc3c(Nc4ccccc4)ncnc32)[C@H](O)[C@@H]1O,24.5% (inactive)
3,NC(CCCP(=O)(O)O)C(=O)O (stereo not drawn),0.625% (inactive)
4,NC(=S)NCCC[C@H](N)C(=O)O,0.826% (inactive)
5,COc1cc2nc(N3CCN(C(=O)OCc4ccccc4)C(C(=O)NC(C)(C)C)C3)nc(N)c2cc1OC (stereo not drawn),13.7% (inactive)
6,Oc1ccc(C2CNCc3sccc32)cc1O (stereo not drawn),-1.21% (inactive)
7,NC(=S)c1ccc[n+]([C@@H]2O[C@@H](COP(=O)([O-])OP(=O)(O)OC[C@H]3O[C@@H](n4cnc5c(N)ncnc54)[C@H](OP(=O)(O)O)[C@@H]3O)C(O)C2O)c1 (stereo partly drawn),1.45% (inactive)
8,NCCCCCCCCCCN,-1.34% (inactive)
9,COC(=O)c1c(C)[nH]c(C)c1C(=O)c1ccccc1Cc1ccccc1,6.46% (inactive)
10,O=C(O)c1cc(=O)c2c(Cl)cc(Cl)cc2[nH]1,-2.06% (inactive)
11,CN(C)CCCO[C@@H]1[C@H]2OC(C)(C)O[C@H]2O[C@@H]1[C@H](O)CO,-0.453% (inactive)
12,CC1CN(S(=O)(=O)c2cccc3cnccc23)CCN1 (stereo not drawn),-1.9% (inactive)
13,N=C(N)SCCc1ccc(CCSC(=N)N)cc1,-1.14% (inactive)
14,CC(N)C(=O)OC(C)(C)Cc1ccc(Cl)cc1 (stereo not drawn),-1.17% (inactive)
15,Cc1ccc(O)c(N=Nc2ccccc2)n1,-0.216% (inactive)
16,COc1cccc(OC)c1OCCNCC1COc2ccccc2O1 (stereo not drawn),-1.8% (inactive)
17,NC[C@H]1O[C@@H](n2cnc3c(N)ncnc32)[C@H](O)[C@@H]1O,5.99% (inactive)
18,Ic1ccc(N2CCN(Cc3c[nH]c4ncccc34)CC2)cc1,5.58% (inactive)
19,C[C@@H](CN1CCC(Cc2ccccc2)CC1)[C@@H](O)c1ccc(O)cc1,0.515% (inactive)

row,SMILES,activation
1,CCCCCCCCc1ccc(-c2ccc(C(=O)O)cc2)cc1,-1.59% (inactive)
2,C[N+]1(C)C2CC(OC(=O)[C@H](CO)c3ccccc3)CC1C1OC12 (stereo partly drawn),-2.05% (inactive)
3,CC(C)ON([C@@H](C(=O)NO)C(C)C)S(=O)(=O)c1ccc(-c2ccccc2)cc1,1.49% (inactive)
4,CN(C)C(N)=NCCC[C@H](N)C(=O)O,-1.82% (inactive)
5,CN(C)c1nc(N)c(C(=O)N=C(N)N)nc1Cl,-0.772% (inactive)
6,COc1cc2c(CCNC(C)=O)c[nH]c2cc1Cl,15.3% (inactive)
7,O=C(CCCCCN1CCN(c2ccccc2-c2ccccc2)CC1)NC1CCCc2ccccc21 (stereo not drawn),-1.64% (inactive)
8,C[N+](C)(C)CCOP(=O)(O)OP(=O)([O-])OC[C@H]1O[C@@H](n2ccc(N)nc2=O)[C@H](O)[C@@H]1O,1.03% (inactive)
9,O=c1[nH]c2cc(C(F)(F)F)ccc2n1-c1cc(C(F)(F)F)ccc1O,-1.86% (inactive)
10,CO/S(=N\S(=O)(=O)c1ccc(Cl)cc1)c1ccc([N+](=O)[O-])cc1 (stereo not drawn),-1.4% (inactive)
11,NC(N)=NC(=O)c1nc(Cl)c(N2CCCCCC2)nc1N,9.07% (inactive)
12,O=C(O)[C@@H]1C[C@@H](C(=O)O)N1,-1.91% (inactive)
13,CCCCCCCCCCCCCCCCCC(=O)OC(CC(=O)O)C[N+](C)(C)C (stereo not drawn),-3.41% (inactive)
14,N#C/C(=C\c1ccc(O)c(O)c1)C(=O)c1ccc(O)c(O)c1,7.05% (inactive)
15,CC1(C)CCC=[N+]1[O-],-1% (inactive)
16,C#CCN1C(C)=C(C(=O)OC)C(c2cccc([N+](=O)[O-])c2)C(C(=O)OCC)=C1C (stereo not drawn),4.99% (inactive)
17,O=[N+]([O-])c1ccc(CSc2ncnc3c2ncn3[C@@H]2O[C@H](CO)[C@@H](O)[C@H]2O)cc1,-1.06% (inactive)
18,CSc1ccccc1N1CCN(CCCCCC(=O)NC2CCCc3ccccc32)CC1 (stereo not drawn),1.54% (inactive)
19,CC(=O)N[C@H](C(=O)O)C(C)(C)SN=O,0.698% (inactive)
